# Measured values: ChEMBL document CHEMBL1961873, “Compounds: GSK PKIS; Assays: Nanosyn kinase panel” (2012)
# Assays:
# [1] = target: Fibroblast growth factor receptor 4 (Homo sapiens) (UniProt P22455); settings: at 1 µM;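 further: reported figure is the averaged percent inhibition of FGFR4, from the GSK PKIS kinase screening panel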
# [2] = target: Tyrosine-protein kinase Fgr (Homo sapiens) (UniProt P09769); settings: at 0.1 µM
# [3] = target: Tyrosine-protein kinase Fgr (Homo sapiens) (UniProt P09769); settings: at 1 µM
# [4] = target: Vascular endothelial growth factor receptor 1 (Homo sapiens) (UniProt P17948); settings: at 0.1 µM
# [5] = target: Vascular endothelial growth factor receptor 1 (Homo sapiens) (UniProt P17948); settings: at 1 µM
# [6] = target: Receptor-type tyrosine-protein kinase FLT3 (Homo sapiens) (UniProt P36888); settings: at 0.1 µM
# [7] = target: Receptor-type tyrosine-protein kinase FLT3 (Homo sapiens) (UniProt P36888); settings: at 1 µM
# [8] = tested on: T1, Receptor-type tyrosine-protein kinase FLT3 (Homo sapiens), P36888 [D835Y]; settings: at 0.1 µM
# T1 sequence (whole entry): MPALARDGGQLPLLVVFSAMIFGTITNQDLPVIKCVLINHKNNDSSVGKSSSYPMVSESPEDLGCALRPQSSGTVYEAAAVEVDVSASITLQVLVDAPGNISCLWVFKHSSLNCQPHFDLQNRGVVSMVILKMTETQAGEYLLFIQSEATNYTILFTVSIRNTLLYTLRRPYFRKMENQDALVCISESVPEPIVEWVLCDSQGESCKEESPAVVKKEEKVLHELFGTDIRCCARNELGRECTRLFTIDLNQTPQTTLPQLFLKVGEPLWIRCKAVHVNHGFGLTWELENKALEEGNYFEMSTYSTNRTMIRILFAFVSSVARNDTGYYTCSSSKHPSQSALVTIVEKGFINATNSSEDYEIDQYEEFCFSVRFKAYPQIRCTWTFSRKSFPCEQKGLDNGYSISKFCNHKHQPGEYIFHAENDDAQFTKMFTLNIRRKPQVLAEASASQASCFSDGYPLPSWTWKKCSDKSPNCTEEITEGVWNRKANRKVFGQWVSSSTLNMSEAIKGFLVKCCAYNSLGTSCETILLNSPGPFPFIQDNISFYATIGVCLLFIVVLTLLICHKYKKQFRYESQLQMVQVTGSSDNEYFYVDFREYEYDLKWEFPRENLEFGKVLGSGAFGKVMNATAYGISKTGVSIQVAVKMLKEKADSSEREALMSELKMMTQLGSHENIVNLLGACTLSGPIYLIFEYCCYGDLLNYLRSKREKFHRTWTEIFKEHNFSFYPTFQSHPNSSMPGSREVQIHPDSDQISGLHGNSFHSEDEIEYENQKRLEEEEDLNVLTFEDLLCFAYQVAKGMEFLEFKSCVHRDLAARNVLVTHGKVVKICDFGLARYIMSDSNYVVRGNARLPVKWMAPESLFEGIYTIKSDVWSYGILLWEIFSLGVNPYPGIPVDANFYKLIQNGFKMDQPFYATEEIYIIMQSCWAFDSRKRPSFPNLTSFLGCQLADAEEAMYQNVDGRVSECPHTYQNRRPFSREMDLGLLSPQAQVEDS
# [9] = target: Non-receptor tyrosine-protein kinase TYK2 (Homo sapiens) (UniProt P29597); settings: at 1 µM;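 further: values are mean percent inhibition of TYK2 kinase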
# [10] = target: T2, Tyrosine-protein kinase receptor TYRO3 (Homo sapiens) (UniProt Q06418); settings: at 0.1 µM
# T2 sequence (whole entry): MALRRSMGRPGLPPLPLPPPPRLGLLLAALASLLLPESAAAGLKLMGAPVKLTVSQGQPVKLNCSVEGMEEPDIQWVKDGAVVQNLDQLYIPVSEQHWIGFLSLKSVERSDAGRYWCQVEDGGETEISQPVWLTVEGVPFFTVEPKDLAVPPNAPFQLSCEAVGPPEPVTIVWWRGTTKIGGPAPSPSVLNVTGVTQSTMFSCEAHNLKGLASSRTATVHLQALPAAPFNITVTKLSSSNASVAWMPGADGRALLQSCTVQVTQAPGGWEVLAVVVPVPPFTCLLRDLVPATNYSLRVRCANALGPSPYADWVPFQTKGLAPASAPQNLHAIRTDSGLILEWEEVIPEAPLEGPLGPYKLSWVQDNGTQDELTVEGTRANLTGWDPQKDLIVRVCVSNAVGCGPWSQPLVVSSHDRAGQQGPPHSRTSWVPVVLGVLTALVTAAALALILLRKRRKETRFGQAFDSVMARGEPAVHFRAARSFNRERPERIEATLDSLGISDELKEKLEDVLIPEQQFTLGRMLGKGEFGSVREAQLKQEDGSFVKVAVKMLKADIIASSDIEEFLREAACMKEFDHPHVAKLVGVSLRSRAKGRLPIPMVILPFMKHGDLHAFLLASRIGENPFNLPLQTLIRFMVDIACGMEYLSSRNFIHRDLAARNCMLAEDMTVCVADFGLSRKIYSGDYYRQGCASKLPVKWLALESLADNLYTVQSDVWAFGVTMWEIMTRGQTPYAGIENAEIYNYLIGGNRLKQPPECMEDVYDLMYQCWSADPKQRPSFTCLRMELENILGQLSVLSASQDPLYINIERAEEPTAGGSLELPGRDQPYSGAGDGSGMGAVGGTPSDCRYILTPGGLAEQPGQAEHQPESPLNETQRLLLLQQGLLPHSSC
# [11] = target: T2, Tyrosine-protein kinase receptor TYRO3 (Homo sapiens); settings: at 1 µM
# [12] = target: Tyrosine-protein kinase Yes (Homo sapiens) (UniProt P07947); settings: at 0.1 µM
# [13] = target: Tyrosine-protein kinase Yes (Homo sapiens) (UniProt P07947); settings: at 1 µM
# [14] = target: T3, Tyrosine-protein kinase ZAP-70 (Homo sapiens) (UniProt P43403); settings: at 0.1 µM
# T3 sequence (whole entry): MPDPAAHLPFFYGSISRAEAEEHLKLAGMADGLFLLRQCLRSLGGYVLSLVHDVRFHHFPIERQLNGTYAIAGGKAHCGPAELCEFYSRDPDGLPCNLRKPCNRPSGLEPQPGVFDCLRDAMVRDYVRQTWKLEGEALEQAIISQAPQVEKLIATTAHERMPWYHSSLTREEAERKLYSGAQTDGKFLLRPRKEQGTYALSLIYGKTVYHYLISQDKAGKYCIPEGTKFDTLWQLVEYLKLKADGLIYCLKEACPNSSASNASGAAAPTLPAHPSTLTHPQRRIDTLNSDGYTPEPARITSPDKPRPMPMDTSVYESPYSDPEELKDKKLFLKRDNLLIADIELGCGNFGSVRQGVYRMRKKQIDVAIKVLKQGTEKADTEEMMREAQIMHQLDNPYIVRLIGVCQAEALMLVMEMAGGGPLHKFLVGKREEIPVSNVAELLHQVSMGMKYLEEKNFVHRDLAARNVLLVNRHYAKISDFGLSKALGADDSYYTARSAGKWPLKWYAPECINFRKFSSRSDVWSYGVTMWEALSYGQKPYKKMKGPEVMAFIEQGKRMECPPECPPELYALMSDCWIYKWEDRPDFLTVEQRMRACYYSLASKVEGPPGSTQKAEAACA
# [15] = target: T3, Tyrosine-protein kinase ZAP-70 (Homo sapiens); settings: at 1 µM
# [16] = target: Serine/threonine-protein kinase B-raf (Homo sapiens) (UniProt P15056); settings: at 0.1 µM
# [17] = target: Serine/threonine-protein kinase B-raf (Homo sapiens) (UniProt P15056); settings: at 1 µM
# [18] = tested on: Serine/threonine-protein kinase B-raf (Homo sapiens), P15056 [V600E]; settings: at 0.1 µM
# [19] = tested on: Serine/threonine-protein kinase B-raf (Homo sapiens), P15056 [V600E]; settings: at 1 µM
# [20] = target: RAF proto-oncogene serine/threonine-protein kinase (Homo sapiens) (UniProt P04049); settings: at 0.1 µM;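 further: values are mean CRAF kinase inhibition from profiling of the GSK Published Kinase Inhibitor Set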
# Chain of Vascular endothelial growth factor receptor 1 (Homo sapiens) (P17948 whole entry): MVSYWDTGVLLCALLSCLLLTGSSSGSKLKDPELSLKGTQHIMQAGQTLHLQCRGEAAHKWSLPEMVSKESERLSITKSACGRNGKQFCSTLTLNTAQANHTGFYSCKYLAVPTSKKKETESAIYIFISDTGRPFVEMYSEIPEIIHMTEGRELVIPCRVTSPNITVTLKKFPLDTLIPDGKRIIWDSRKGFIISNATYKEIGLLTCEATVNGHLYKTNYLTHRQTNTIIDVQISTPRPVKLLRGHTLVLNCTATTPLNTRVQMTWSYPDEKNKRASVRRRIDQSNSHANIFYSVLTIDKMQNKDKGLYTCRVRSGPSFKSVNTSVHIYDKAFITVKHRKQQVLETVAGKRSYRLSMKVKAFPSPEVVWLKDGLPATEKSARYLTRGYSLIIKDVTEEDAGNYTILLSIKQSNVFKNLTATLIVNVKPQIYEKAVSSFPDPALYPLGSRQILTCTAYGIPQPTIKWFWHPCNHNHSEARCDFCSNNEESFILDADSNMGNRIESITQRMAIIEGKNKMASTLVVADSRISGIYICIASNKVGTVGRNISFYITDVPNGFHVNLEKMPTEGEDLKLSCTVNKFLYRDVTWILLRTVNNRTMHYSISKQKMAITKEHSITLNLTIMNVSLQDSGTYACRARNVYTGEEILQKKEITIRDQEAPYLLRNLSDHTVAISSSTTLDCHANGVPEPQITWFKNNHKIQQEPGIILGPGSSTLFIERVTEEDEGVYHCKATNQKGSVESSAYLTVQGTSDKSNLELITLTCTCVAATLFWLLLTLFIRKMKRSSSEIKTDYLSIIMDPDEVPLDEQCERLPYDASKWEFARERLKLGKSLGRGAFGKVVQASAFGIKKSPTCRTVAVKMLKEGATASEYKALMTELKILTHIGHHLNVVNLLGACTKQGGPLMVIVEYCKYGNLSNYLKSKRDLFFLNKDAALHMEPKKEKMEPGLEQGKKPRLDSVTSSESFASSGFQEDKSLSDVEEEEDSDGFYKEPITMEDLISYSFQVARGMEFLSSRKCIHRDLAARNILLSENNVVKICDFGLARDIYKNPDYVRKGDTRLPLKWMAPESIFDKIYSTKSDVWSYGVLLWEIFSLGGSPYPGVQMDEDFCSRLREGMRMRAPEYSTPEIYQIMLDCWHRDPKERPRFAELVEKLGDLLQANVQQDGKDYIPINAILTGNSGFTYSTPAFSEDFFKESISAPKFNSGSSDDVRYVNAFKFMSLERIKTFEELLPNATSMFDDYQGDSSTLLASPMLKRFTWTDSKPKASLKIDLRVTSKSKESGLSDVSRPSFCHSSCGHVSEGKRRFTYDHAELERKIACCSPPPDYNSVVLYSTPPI
# Chain of Serine/threonine-protein kinase B-raf (Homo sapiens), P15056 [V600E] (P15056 whole entry V600E): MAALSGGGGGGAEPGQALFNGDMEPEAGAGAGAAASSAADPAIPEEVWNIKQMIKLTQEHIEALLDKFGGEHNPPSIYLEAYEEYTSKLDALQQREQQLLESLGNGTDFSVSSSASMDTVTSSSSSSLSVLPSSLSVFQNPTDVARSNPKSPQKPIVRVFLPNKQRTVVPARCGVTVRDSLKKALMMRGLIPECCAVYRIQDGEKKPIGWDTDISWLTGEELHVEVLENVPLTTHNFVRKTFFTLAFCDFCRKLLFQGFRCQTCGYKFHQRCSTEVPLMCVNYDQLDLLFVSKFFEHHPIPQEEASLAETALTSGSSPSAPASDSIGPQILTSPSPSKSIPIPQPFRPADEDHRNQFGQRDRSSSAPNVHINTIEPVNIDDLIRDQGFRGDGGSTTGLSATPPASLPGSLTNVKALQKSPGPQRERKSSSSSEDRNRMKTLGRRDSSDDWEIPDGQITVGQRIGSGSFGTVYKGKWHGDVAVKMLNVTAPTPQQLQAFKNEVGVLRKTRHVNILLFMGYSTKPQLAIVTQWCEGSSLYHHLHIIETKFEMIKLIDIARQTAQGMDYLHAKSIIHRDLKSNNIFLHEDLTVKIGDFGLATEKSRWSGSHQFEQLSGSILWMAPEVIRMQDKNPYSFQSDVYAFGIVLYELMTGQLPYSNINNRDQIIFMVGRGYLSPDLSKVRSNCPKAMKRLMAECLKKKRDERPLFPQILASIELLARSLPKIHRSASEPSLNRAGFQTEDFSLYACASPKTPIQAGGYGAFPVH
# Chain of Fibroblast growth factor receptor 4 (Homo sapiens) (P22455 22-802 limits assumed): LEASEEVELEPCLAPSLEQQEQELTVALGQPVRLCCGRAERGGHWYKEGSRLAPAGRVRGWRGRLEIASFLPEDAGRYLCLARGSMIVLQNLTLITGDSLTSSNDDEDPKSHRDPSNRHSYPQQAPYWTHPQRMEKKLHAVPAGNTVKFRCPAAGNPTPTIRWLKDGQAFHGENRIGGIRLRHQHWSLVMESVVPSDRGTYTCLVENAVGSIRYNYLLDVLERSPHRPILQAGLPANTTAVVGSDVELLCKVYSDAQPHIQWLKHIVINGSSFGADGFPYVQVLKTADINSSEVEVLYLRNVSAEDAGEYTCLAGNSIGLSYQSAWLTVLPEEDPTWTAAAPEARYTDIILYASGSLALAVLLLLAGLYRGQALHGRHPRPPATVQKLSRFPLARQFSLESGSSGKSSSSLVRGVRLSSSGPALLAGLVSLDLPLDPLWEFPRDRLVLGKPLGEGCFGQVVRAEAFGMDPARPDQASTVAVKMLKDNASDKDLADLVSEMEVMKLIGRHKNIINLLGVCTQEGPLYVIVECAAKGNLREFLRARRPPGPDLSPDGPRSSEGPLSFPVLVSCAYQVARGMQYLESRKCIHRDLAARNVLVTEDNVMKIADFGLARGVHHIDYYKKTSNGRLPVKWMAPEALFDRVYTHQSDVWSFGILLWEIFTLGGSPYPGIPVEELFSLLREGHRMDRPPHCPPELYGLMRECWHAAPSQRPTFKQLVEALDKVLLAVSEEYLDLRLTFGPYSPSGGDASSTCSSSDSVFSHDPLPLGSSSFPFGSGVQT
# Chain of Tyrosine-protein kinase Yes (Homo sapiens) (P07947 2-543 limits assumed): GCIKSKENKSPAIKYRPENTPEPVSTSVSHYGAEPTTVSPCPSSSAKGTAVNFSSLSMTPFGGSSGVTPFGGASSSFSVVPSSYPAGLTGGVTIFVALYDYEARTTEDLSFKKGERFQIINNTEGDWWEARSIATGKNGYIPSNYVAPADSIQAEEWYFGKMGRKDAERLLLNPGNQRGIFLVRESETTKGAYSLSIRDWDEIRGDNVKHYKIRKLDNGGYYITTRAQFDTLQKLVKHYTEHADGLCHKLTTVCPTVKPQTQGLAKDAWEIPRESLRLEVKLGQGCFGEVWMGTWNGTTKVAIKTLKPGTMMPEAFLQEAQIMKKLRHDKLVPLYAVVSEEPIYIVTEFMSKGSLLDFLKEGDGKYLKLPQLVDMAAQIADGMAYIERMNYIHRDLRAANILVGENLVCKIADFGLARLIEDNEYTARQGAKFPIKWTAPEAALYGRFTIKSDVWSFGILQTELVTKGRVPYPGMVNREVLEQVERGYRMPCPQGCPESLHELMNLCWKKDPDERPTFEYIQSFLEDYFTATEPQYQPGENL
# Chain of Serine/threonine-protein kinase B-raf (Homo sapiens) (P15056 whole entry): as the sequence (P15056 whole entry V600E) above, with E600V counted along it
# Chain of Non-receptor tyrosine-protein kinase TYK2 (Homo sapiens) (P29597 whole entry): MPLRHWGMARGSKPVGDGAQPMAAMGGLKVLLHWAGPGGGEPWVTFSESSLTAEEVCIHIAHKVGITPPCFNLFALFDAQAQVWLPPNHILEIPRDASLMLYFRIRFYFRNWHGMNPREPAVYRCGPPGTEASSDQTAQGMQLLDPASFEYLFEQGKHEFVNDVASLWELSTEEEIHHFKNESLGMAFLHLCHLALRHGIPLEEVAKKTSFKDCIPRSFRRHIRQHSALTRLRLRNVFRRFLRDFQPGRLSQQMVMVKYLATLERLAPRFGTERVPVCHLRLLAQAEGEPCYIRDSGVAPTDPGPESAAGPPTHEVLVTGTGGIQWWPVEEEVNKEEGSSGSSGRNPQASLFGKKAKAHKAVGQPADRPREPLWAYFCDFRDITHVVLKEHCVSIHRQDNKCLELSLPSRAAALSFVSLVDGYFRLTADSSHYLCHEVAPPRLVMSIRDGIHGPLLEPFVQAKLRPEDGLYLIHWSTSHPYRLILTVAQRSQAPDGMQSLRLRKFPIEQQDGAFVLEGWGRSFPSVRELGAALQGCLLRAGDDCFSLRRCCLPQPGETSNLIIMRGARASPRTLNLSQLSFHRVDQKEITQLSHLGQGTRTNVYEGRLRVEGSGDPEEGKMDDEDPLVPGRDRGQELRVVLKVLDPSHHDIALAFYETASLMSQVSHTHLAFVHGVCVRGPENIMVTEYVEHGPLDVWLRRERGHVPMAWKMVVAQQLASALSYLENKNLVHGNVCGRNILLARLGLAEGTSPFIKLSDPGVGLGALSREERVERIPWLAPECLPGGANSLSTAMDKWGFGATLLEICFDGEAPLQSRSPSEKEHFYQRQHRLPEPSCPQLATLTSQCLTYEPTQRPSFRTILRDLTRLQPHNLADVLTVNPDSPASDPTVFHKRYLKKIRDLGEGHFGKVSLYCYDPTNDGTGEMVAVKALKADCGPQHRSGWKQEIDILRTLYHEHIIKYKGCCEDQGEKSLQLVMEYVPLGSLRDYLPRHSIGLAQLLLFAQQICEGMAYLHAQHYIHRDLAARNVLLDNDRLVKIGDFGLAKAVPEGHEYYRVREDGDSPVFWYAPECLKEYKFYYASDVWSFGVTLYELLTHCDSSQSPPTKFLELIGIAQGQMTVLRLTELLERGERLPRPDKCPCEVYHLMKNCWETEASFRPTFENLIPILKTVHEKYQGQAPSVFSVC
SMILES,inhibition [1],inhibition [2],inhibition [3],inhibition [4],inhibition [5],inhibition [6],inhibition [7],inhibition [8],inhibition [9],inhibition [10],inhibition [11],inhibition [12],inhibition [13],inhibition [14],inhibition [15],inhibition [16],inhibition [17],inhibition [18],inhibition [19],inhibition [20]
CCn1c(-c2nonc2N)nc2ccccc21,-0.03%,2.86%,4.31%,2.69%,0.59%,0.25%,0.31%,3.23%,-0.21%,1.05%,0.63%,-0.03%,-1.08%,1%,-0.17%,3.74%,4.94%,3.64%,4.52%,2.9%
O=C(O[C@H]1CN[C@H](C#Cc2cc3ncnc(Nc4ccc(Cc5ccccc5)cc4)c3s2)C1)N1CCOCC1,0.95%,5.25%,20.8%,-0.12%,2.35%,-1.61%,0.34%,5.18%,-3.27%,0.99%,0.43%,7.04%,38.8%,-0.2%,2.04%,3.95%,4.23%,3.02%,3.28%,-1.64%
NC(=O)c1sc(-n2cnc3ccc(C(F)(F)F)cc32)cc1OCc1ccccc1Br,2.14%,3.5%,1.54%,1.4%,4.1%,1.91%,1.02%,-2.48%,-3.62%,3.13%,2.95%,2.93%,6.95%,2.64%,2.31%,6.14%,7.4%,5.99%,6.42%,-1.07%
COC(=O)Nc1nc2ccc(S(=O)(=O)c3ccc(NC(=O)Nc4cc(C(F)(F)F)ccc4F)cc3)cc2[nH]1,0.83%,0.25%,6.79%,0.68%,-0.67%,-0.31%,3.96%,-2.76%,0.09%,0.25%,2.45%,1.97%,-2.4%,2.44%,3.21%,3.07%,3.12%,3.61%,4.39%,-1.21%
Nc1nc(-c2ccc(F)cc2)c(-c2ccc3ncccc3n2)s1,3.47%,6.43%,14.1%,-0.09%,6.56%,3.5%,3.75%,1.18%,-1.99%,3.01%,2.87%,6.52%,37.8%,1.91%,1.99%,6.57%,7.72%,6.41%,7.92%,0.53%
COc1cc2ncn(-c3cc(OCc4ccccc4C(F)(F)F)c(C(=O)N(C)C)s3)c2cc1OC,2.15%,0.95%,6.42%,-0.21%,6.59%,-1.41%,0.81%,-1.94%,1.47%,0.67%,2%,0.64%,6.88%,1.79%,1.15%,-0.22%,1.2%,-0.77%,2.51%,0.38%
CCNC(=O)O[C@H]1CN[C@H](C#Cc2cc3ncnc(Nc4ccc(OCc5cccc(F)c5)c(Cl)c4)c3s2)C1,-0.06%,1.28%,1.88%,2.51%,1.26%,2.06%,2.34%,3.08%,-3.06%,2.91%,1.4%,1.68%,-0.6%,-3.39%,-3.28%,4.28%,4.49%,2.44%,2.23%,-0.64%
COc1cccc(-n2ncc3c(N/N=C/c4ccc(F)cc4)ncnc32)c1,2.78%,11.4%,29.7%,2.07%,3.41%,3.58%,7.87%,0.24%,-1.74%,5%,9.33%,5.87%,25.1%,2.73%,2.54%,7.43%,8.16%,5.77%,7.05%,0.27%
c1cc(-c2cnn3nc(N4CCOCC4)ccc23)nc(NC2CC2)n1,1.73%,3.22%,8.79%,3.82%,8.82%,4.34%,17.2%,7.24%,-4.59%,-0.77%,2.97%,0.8%,0.73%,-5.37%,-0.37%,6.23%,11.5%,3.6%,9.04%,1.78%
CC(=O)Nc1cccc(C#Cc2cncnc2Nc2ccc(OCc3cccc(F)c3)c(Cl)c2)c1,1.74%,2.84%,9.6%,2.19%,3.25%,2.59%,2.38%,-3.37%,0.26%,3.62%,0.81%,1.2%,1.7%,3.59%,6.95%,1.95%,1.44%,1.85%,2.03%,2.77%
Fc1ccc(-c2nn3ncccc3c2-c2ccnc(Nc3ccc4c(c3)OCCO4)n2)cc1,3.32%,68.2%,84%,7.67%,30.8%,2.79%,6.52%,-1.97%,-3.36%,5.85%,24.8%,86.3%,96.6%,3.1%,3.06%,11.6%,25.9%,11.6%,21.5%,0.23%
COc1cccc(-c2c[nH]c3c(N/N=C/c4ccncc4)ncnc23)c1,2.46%,14.2%,54.2%,2.08%,18.4%,6.9%,39%,16.4%,10.5%,7.3%,38%,19.6%,65.2%,1.26%,1.55%,3.1%,11%,3.98%,11.2%,2.82%
Clc1ccc(-c2nn3ncccc3c2-c2ccnc(Nc3ccccc3)n2)cc1,1.94%,25.1%,70.2%,4.39%,14.6%,0.8%,4.19%,-2.63%,-0.64%,1.14%,5.63%,44.9%,89.5%,0.2%,0.42%,2.69%,4.94%,2.08%,5.6%,-2.35%
